# About 83,000 compounds went through this panel and 20% of them were active in at least one assay; those are over-represented in the sample as a whole.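 Cell lines were cultured in 96-well plates, exposed to a single compound concentration, and assessed for percent growth 48 hours later.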 Values without a mark were called inactive. Activity calls are given as the source filed them. The calls were made as follows: active = growth percent below 10; inactive = the rest.
# Experiments:
# Test in all cases: NCI-60 one-dose screen, 48 h (100 = growth as untreated, 0 = no growth, -100 = all killed)
# Conditions in all cases: 10 µM unless noted
# [1] = test system: NCI-H23 lung
# [2] = test system: NCI-H226 lung
# [3] = test system: NCI-H322M lung
# [4] = test system: NCI-H460 lung
# [5] = test system: HOP-92 NSCLC
# [6] = test system: NCI-H522 lung
# [7] = test system: A549/ATCC NSCLC
# [8] = test system: 786-0 renal
# [9] = test system: COLO 205 colon
# [10] = test system: DU-145 prostate
# [11] = test system: K-562 leukemia
# [12] = test system: MALME-3M melanoma
# [13] = test system: MDA-MB-231 breast
# [14] = test system: RXF 393 renal
# [15] = test system: SF-268 CNS
# [16] = test system: SF-295 CNS
# [17] = test system: SF-539 CNS
# [18] = test system: UACC-257 melanoma
# [19] = test system: M14 melanoma
SMILES,growth [1],growth [2],growth [3],growth [4],growth [5],growth [6],growth [7],growth [8],growth [9],growth [10],growth [11],growth [12],growth [13],growth [14],growth [15],growth [16],growth [17],growth [18],growth [19]
COc1ccc(Nc2nc(N)nc3c2CCc2occc2-3)cc1,92.4%,97.1%,95.3%,108%,99.6%,76.9%,103%,95.5%,116%,102%,92.4%,110%,99.5%,114%,100%,86.2%,96.8%,108%,93.6%
CCCCCCCCCCCC(=O)C(CCCCCCCCCC)C(=O)Nc1ccccc1 (stereo not drawn),95.8%,97.1%,90.6%,111%,102%,89.4%,91.2%,107%,108%,104%,104%,105%,91.2%,116%,104%,102%,98.2%,92.9%,103%
CCCCCCOc1ccc(/C=N/Nc2cc(C)nc3ccc(Br)cc23)cc1,14%,71.1%,-73.7% (active),-72% (active),34.5%,-61.4% (active),-59.5% (active),-87.7% (active),-51.8% (active),-82.9% (active),-64.5% (active),-82.3% (active),-88.9% (active),-97.3% (active),-1.78% (active),-83.3% (active),-84.8% (active),117%,-44.4% (active)
COc1ccccc1/C=C1\Oc2cc(OCCCN3CCCC3)ccc2C1=O,83%,98.7%,96.5%,95.9%,63.1%,104%,99.9%,94%,96.4%,98%,4.95% (active),96.5%,86.5%,–,90.3%,99.2%,76.4%,109%,100%
COc1ccc2c(c1)OC13Oc4cc(OC)ccc4C=C1CCCC3=C2,48.3%,64.1%,80.8%,–,26.6%,20.4%,75%,38.7%,-9.95% (active),33.9%,23.5%,70.3%,32%,16%,38.5%,78.6%,84.5%,52.5%,31.5%
O=C(Nc1cccc(Cl)c1)c1cc(Cl)ccc1O,0.837% (active),-2.52% (active),4.17% (active),2.08% (active),-32% (active),-2.31% (active),14.7%,5.54% (active),78.6%,24.1%,15.5%,-17.8% (active),1.35% (active),-12.3% (active),18%,-60.3% (active),19.4%,-4.11% (active),8.3% (active)
CC[N+](CC)(CCCC(C)[N+]1(Cc2ccccc2)C(C)=CC=C1C)Cc1ccccc1 (stereo not drawn),72.3%,81.2%,96.7%,97%,55.3%,75%,100%,99.5%,67.9%,101%,54.6%,87.8%,78.6%,–,98.9%,97.8%,97.6%,84.2%,66.5%
O=C(OC(OC(=O)c1cc(Cl)cc(Cl)c1)c1cccc2ccccc12)c1ccccc1 (stereo not drawn),93.6%,98.7%,101%,107%,101%,80.4%,–,101%,112%,103%,92.1%,91%,95.5%,110%,94.8%,107%,103%,96.1%,101%

# Reference: PubChem BioAssay (NCI)
